Measurements: PubChem BioAssay (EPA / NIEHS)
Activity calls are given as the source filed them. Rule for the calls: active = hit-call score of the fitted dose curve at least 0.9, where 1 is the maximum; inactive = score below 0.9.

The compounds below were run on Cytochrome P450 4A22 (Homo sapiens) (UniProt Q5TCH4) (assay: LTEA_HepaRG_CYP4A22: Life Technologies and Expression Analysis (LTEA) Assay for Cytochrome P450 4A22 (CYP4A22) using HepaRG (AID 2283495)). Settings: mRNA level, 48 h; actives raise or lower the signal.
Protocol: LTEA_HepaRG is a cell based, multiplexed-readout assay that uses HepaRG, a human liver cell line, with measurements taken at 48 hours after chemical dosing on a 96-well plate.LTEA_HepaRG_CYP4A22 is one of 102 assay component(s) measured in the LTEA HepaRG cell culture assay. It is a marker of NR mediated metabolism.Data from the assay component LTEA_HepaRG_CYP4A22 was analyzed into 1 endpoint. This assay endpoint, LTEA_HepaRG_CYP4A22, was analyzed with bidirectional fitting relative to DMSO as the negative control and baseline of activity. Using a type of inducible reporter, measures of mRNA induction for gain or loss-of-signal activity can be used to understand regulation of transcription factor activity. To generalize the intended target to other relatable targets, this assay endpoint is annotated to the cyp intended target family, where the subfamily is xenobiotic metabolism.
A total of 1060 chemcials from the ToxCast library were tested in eight-point concentration-response experiments. Cell culture and cytotoxicity assays were conducted at Thermo Fisher Scientific's Custom Services facility (Madison, WI). A single lot of human HepaRG cells (Thermo Fisher Scientific, Frederick, MD) was used for the cell culture experiments. 96-well format collagen type I coated plates of human HepaRG cells were prepared using established methods. Briefly, cryopreserved HepaRG cells were thawed, plated at a density of approximately 100,000 cells/well in HepaRG Thaw, Plate, and General Purpose media (HPRG770, Thermo Fisher Scientific), and incubated for 48 hours. 0.5% DMSO was selected as vehicle control to balance the requisite need of DMSO in HepaRG cultures to maintain differentiation (for example, baseline metabolism, proportions of hepatocytes vs. cholangiocytes), while enabling further hepatic receptor pathway activation (for example, PXR and CAR) in response to chemical exposure. 48 hours after plating, the culture medium was replaced with HepaRG Serum-Free Incudtion Media. Cells were exposed to each test chemical in duplicate and maintained in CO2 incubators for another 48 hours. Chemical plates were thawed to room temperature and 200x concentrations of treatment groups were prepared. 8-point conentration-reponse curves were made with the highest exposure at 100 uM, followed by half-log dilutions, all in 0.5% DMSO. Each test plate contained variouse controls, induction positive controls (1mM phenobarbital), cytotoxicity positive controls ([…] aflatoxin B1), vehicle controls (0.5% DMSO), and total lysis controls (0.5% DMSO). Cell morphology images were taken using an Essen IncuCyte FLR automated microscope, with six 96-well plates imaged in about 24 minutes. Images were captured and exported and JPEG files. Spent culture media was transfered to black-well plates for the LDH assay, and remaining media was sorted at -80 C for later use. Cells were treated with RLT buffer and frozen until shipped for gene expression analysis. Total RNA was isolated from the cell suspension in 75 uL of Buffer RLT (Qiagen, Germantown, MD 20874) by Quintiles/Expression Analysis (Durham, NC) using a custom isolation procedure. Total RNA from each plate well was transferred to a preamplification plate. Fluidigm's 96.96 Dynamic ArrayTM (Fluidigm, Amsterdam, the Netherlands) technology was used for gene expression analyses by quantitative reverse transcription polymerase chain reaction (qRT-PCR, performed by Quintiles/Expression Analysis, Durham, NC)89. Standard TaqManTM Assays (Applied Biosystems/ThermoFisher Scientific, Foster City, CA) were used to assess the expression of 93 genes selected based on their selectivity and sensitivity to important hepatic receptors known to be modulated by environmental chemicals; importance in human hepatocyte functionality; and hepatotoxicity. […]

| Compound | outcome | AC50 |
| --- | --- | --- |
| CCC(C)c1ccccc1O (stereo unspecified) | inactive |  |
| CCCCC=O | inactive |  |
| CN(Cc1cnc2nc(N)nc(N)c2n1)c1ccc(C(=O)N[C@@H](CCC(=O)O)C(=O)O)cc1 | inactive |  |
| O=C1NS(=O)(=O)c2ccccc21 | inactive |  |
| N=C(N)c1ccc(OCCCCCOc2ccc(C(=N)N)cc2)cc1 |  | 3.87 µM (active) |
| OCC(CO)(CBr)CBr | inactive |  |
| CC(=O)Nc1ccc(O)cc1 | inactive |  |
| CCCCC(CC)C(=O)O (stereo unspecified) | inactive |  |
| O=C(CCCN1CCC(O)(c2ccc(Cl)cc2)CC1)c1ccc(F)cc1 |  | 64 µM (active) |
| Cc1[nH]nc2c1N=C(c1ccccc1Cl)c1cc([N+](=O)[O-])ccc1N2 |  | 8.32 µM (active) |
| CCCCCCCCCCCCCCC | inactive |  |
